Where a chain is given by its changes, count along the chain named.
What was measured:
Assay in all cases: protein-binding microarray (PBM); PBM: ~300 nM protein, 6 mM HEPES pH 7.8, 80 mM KCl, 0.5 mM EDTA, 0.5 mM EGTA, 6% glycerol, 35 ng/ul poly-dIdC, 1% milk, 1 h, room temperature; Ap Aiptasia and Nv Nematostella (sea anemones) / Co Capsaspora / Aq Amphimedon (sponge) / Dm Drosophila / Hu human; RHD is the Rel homology domain; high values mean tight binding
Settings in all cases: dsDNA, one strand shown
GST-Ap-NF-kB RHD = molecular target: T1, GST-Ap-NF-kB RHD (Exaiptasia pallida (Aiptasia), UniProt A0A913YAJ5 2-422)
T1 sequence: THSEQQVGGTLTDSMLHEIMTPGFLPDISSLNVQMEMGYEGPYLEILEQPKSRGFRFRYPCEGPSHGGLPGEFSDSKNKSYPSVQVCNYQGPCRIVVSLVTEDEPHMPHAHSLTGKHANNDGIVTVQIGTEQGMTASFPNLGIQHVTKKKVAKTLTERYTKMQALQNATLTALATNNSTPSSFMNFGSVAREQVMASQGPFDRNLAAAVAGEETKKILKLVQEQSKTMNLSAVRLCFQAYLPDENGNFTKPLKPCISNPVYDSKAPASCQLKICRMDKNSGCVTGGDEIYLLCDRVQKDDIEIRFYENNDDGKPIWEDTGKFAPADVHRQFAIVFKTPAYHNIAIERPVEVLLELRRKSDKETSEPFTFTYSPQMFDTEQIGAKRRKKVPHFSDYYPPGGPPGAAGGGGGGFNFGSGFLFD

[1] = molecular target: T2, GST-Nv-NF-kB (Cys allele) (Nematostella vectensis, UniProt E5G601 2-411)
T2 sequence: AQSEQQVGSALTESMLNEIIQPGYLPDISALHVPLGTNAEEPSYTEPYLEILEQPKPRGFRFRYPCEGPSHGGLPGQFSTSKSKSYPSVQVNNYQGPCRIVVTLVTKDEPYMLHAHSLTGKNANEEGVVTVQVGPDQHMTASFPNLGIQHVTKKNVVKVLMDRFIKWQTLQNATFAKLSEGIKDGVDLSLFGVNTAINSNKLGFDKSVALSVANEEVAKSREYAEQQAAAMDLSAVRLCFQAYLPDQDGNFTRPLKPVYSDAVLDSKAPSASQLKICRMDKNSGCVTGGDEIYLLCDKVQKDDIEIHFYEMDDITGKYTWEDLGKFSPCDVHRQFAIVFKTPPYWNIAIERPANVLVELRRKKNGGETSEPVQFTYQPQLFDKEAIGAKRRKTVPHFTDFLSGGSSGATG

[2] = molecular target: T3, GST-Nv-NF-kB (Ser allele) (Nematostella vectensis, UniProt A7UNT2 2-411)
T3 sequence: T2 sequence with Q21R, C66S, S207N, E215Q, V217A, E225K, A268E, D399E

GST-Co-NF-kB = molecular target: T4, GST-Co-NF-kB (Capsaspora owczarzaki, UniProt F1ARL5 200-546)
T4 sequence: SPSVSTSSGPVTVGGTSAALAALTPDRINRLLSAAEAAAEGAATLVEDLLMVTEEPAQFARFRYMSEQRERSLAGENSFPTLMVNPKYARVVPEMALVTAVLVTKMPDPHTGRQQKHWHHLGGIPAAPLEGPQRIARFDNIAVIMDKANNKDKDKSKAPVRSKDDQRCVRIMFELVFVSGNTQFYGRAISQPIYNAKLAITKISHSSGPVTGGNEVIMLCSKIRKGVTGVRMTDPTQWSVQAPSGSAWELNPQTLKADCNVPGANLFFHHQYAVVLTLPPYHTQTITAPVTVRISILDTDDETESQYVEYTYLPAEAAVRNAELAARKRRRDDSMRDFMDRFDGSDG

GST-Dm-Relish = molecular target: T5, GST-Dm-Relish (Drosophila melanogaster, UniProt Q94527 99-473)
T5 sequence: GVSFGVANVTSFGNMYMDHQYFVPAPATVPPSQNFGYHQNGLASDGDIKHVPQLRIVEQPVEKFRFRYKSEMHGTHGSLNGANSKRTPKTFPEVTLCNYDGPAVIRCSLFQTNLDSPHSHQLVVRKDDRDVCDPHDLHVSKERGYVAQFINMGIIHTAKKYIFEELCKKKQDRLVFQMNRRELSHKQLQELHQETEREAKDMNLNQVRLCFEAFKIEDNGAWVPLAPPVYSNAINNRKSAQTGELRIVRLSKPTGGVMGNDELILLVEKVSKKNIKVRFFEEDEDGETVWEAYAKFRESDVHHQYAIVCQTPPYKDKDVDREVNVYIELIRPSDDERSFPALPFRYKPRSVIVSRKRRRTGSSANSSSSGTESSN

GST-Aq-NF-kB = molecular target: T6, GST-Aq-NF-kB (Amphimedon queenslandica, UniProt A9Y5G7 2-389)
T6 sequence: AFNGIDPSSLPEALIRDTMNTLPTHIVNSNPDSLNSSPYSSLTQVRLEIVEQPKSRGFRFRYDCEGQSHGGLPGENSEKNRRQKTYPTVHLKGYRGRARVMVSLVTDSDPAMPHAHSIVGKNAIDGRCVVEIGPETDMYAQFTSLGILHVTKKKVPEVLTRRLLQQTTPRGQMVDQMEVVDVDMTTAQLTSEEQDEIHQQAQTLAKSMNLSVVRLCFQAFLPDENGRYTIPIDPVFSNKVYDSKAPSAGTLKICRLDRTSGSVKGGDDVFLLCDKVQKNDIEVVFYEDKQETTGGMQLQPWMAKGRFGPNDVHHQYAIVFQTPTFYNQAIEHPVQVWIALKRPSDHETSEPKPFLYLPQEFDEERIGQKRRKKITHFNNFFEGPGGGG

GST-Hu-p50 = GST-Hu-p50 (Homo sapiens, UniProt P19838 7-356)
GST-Hu-p50, sequence (P19838 7-356): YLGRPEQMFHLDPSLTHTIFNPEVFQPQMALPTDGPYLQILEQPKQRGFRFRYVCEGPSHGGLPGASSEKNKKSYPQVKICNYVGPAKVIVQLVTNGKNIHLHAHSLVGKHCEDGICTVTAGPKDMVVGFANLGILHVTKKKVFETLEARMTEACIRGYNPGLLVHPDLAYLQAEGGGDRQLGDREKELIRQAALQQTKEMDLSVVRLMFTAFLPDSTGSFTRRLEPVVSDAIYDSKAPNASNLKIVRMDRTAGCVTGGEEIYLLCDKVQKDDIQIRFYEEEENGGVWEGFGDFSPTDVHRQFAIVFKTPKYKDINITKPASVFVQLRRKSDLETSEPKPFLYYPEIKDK

Sequence | binding signal (GST-Ap-NF-kB RHD) [z-score] | binding signal [1] [z-score] | binding signal [2] [z-score] | binding signal (GST-Co-NF-kB) [z-score] | binding signal (GST-Dm-Relish) [z-score] | binding signal (GST-Aq-NF-kB) [z-score] | binding signal (GST-Hu-p50) [z-score]
CCGATTAACATCAGGGGAATCTATGATGTTAATCGGGTCTTGATTCGCTTGACGCTGCTG | 8.26 | 8.91 | 10.6 | 7.29 | 5.84 | 5.95 | 6.51
CCGATTAACATCAGGGGGAAAGATGATGTTAATCGGGTCTTGATTCGCTTGACGCTGCTG | 5.81 | 5.7 | 7.72 | 8.03 | 2.89 | 5.04 | 5.75
CCGATTAACATCAAAGAAACCCCTGATGTTAATCGGGTCTTGATTCGCTTGACGCTGCTG | 6 | 5.33 | 5.11 | 1.95 | 6.23 | 5.01 | 5.25
CCGATTAACATCAGGCAAACCCCTGATGTTAATCGGGTCTTGATTCGCTTGACGCTGCTG | 3.13 | 2.8 | 1.51 | 1.49 | 3.13 | 4.85 | 3.63
CCGATTAACATCAGAAACCCCCCTGATGTTAATCGGGTCTTGATTCGCTTGACGCTGCTG | 9.47 | 7.7 | 7.63 | 3.94 | 9.65 | 7.6 | 6.97
CCGATTAACATCACAATATCCCCTGATGTTAATCGGGTCTTGATTCGCTTGACGCTGCTG | 7.16 | 6.58 | 7.91 | 4.15 | 5.03 | 4.96 | 4.67
CCGATTAACATCAGAAATCCCCCTGATGTTAATCGGGTCTTGATTCGCTTGACGCTGCTG | 11.2 | 10.5 | 10.8 | 6.78 | 9.63 | 8.32 | 7.68
CCGATTAACATCAGGGAGATCCCTGATGTTAATCGGGTCTTGATTCGCTTGACGCTGCTG | 7.41 | 8.14 | 4.37 | 1.54 | 7.36 | 8.85 | 4.68
CCGATTAACATCAGGGGGATAAATGATGTTAATCGGGTCTTGATTCGCTTGACGCTGCTG | 5.25 | 5.54 | 5.46 | 7.85 | 3.78 | 4.4 | 4.82
CCGATTAACATCAGGGGGAGTAATGATGTTAATCGGGTCTTGATTCGCTTGACGCTGCTG | 5.68 | 4.54 | 5.56 | 6.83 | 3.45 | 4.18 | 5.72
CCGATTAACATCAAGGTTTCCCCTGATGTTAATCGGGTCTTGATTCGCTTGACGCTGCTG | 7.4 | 8.19 | 10.3 | 8.15 | 7.08 | 6.28 | 6.46
CCGATTAACATCAAATTCCCAATTGATGTTAATCGGGTCTTGATTCGCTTGACGCTGCTG | 1.09 | 3.19 | 3.78 | 2.62 | 3.56 | 2.06 | 2.67
CCGATTAACATCACGGGAGTCCCTGATGTTAATCGGGTCTTGATTCGCTTGACGCTGCTG | 5.38 | 3.94 | 4.12 | 1.57 | 8.97 | 5.18 | 3.45
CCGATTAACATCACGGGGAATCCTGATGTTAATCGGGTCTTGATTCGCTTGACGCTGCTG | 9.87 | 9.94 | 8.84 | 8.28 | 10 | 7.48 | 6.2
CCGATTAACATCAGAGAACCCCCTGATGTTAATCGGGTCTTGATTCGCTTGACGCTGCTG | 7.89 | 6.19 | 6.92 | 2.09 | 7.55 | 6.18 | 6.47
CCGATTAACATCAGGATTTCCCATGATGTTAATCGGGTCTTGATTCGCTTGACGCTGCTG | 3.95 | 5.23 | 4.48 | 3.18 | 5.84 | 5.27 | 3.73
CCGATTAACATCAGGGGAATCCATGATGTTAATCGGGTCTTGATTCGCTTGACGCTGCTG | 8.88 | 9.29 | 9.54 | 5.44 | 9.65 | 7 | 6.48
CCGATTAACATCACGGGAATACCTGATGTTAATCGGGTCTTGATTCGCTTGACGCTGCTG | 4.13 | 3.29 | 2.87 | 3.47 | 6.3 | 5.81 | 1.75
CCGATTAACATCAGGGGAGGGAATGATGTTAATCGGGTCTTGATTCGCTTGACGCTGCTG | 3.95 | 5.44 | 5.03 | 5.53 | 2.13 | 5.17 | 3.3
CCGATTAACATCAGGGAATGTTATGATGTTAATCGGGTCTTGATTCGCTTGACGCTGCTG | 2.55 | 4.38 | 3.78 | 2.75 | 1.85 | 5.04 | 3.32
CCGATTAACATCAAAAGAGTCCCTGATGTTAATCGGGTCTTGATTCGCTTGACGCTGCTG | 5.39 | 5.99 | 5.71 | 1.5 | 5.32 | 5.91 | 4.6
CCGATTAACATCAGACATCCCCCTGATGTTAATCGGGTCTTGATTCGCTTGACGCTGCTG | 5.54 | 5.65 | 5.36 | 3.71 | 5.06 | 5.17 | 4.88
CCGATTAACATCAGGGCATCCCCTGATGTTAATCGGGTCTTGATTCGCTTGACGCTGCTG | 7.7 | 8.03 | 5.95 | 2.46 | 9.13 | 8.18 | 5.52
CCGATTAACATCAGGAATGCCCCTGATGTTAATCGGGTCTTGATTCGCTTGACGCTGCTG | 5.19 | 6.58 | 3.31 | 1.64 | 5.92 | 7.72 | 5.39
